Among the test systems are NCI-H23 lung; NCI-H226 lung; NCI-H322M lung; HOP-62 NSCLC; NCI-H460 lung; NCI-H522 lung; A549/ATCC NSCLC; 786-0 renal; DU-145 prostate; K-562 leukemia; MALME-3M melanoma; MDA-MB-231 breast; SF-268 CNS; SF-295 CNS; SF-539 CNS; M14 melanoma; COLO 205 colon; HOP-92 NSCLC; RXF 393 renal; UACC-257 melanoma.
Experiment in all cases: NCI-60 one-dose screen, 48 h (100 = growth as untreated, 0 = no growth, -100 = all killed)
Common to all, as to conditions: 10 µM unless noted

Our source for the growth values is PubChem BioAssay (NCI).

The panel holds about 83,000 compounds, 20% with a hit somewhere; the sample as a whole holds those more often.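 Each cell line was grown in a 96-well plate and treated with one concentration of compound for 48 hours. Values below 10 were considered active.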 A number with no mark means an inactive call. Active and inactive are the calls of the source.

For `COc1cc2c(cc1OCCCCCN1CCN(c3ncnc4ccccc34)CC1)N=CC1CCCN1C2=O` (stereo not given), the growth with NCI-H23 lung was 3.3% (active); with NCI-H226 lung it was -58.2% (active); in the assay with NCI-H322M lung, -0.115% (active); in the assay with HOP-62 NSCLC, -22.4% (active); in the assay on NCI-H460 lung, 5.35% (active); in the assay with NCI-H522 lung, -55.4% (active). Besides, the growth with A549/ATCC NSCLC was 1.13% (active); in the assay on 786-0 renal, -9.08% (active); with DU-145 prostate, -20.8% (active); in the assay on K-562 leukemia, 5.44% (active); with MALME-3M melanoma, -59% (active); with MDA-MB-231 breast it was -26.6% (active). The growth is -0.231% (active) in the assay with SF-268 CNS, -39.7% (active) with SF-295 CNS, -77.3% (active) in the assay with SF-539 CNS and -66.9% (active) in the assay with M14 melanoma.
Regarding `ClCc1ccc(-c2ccc(Cn3cnc4nc(Cl)nc(Cl)c43)cc2)cc1`, the growth in the assay on NCI-H23 lung is 23.6%; in the assay with NCI-H226 lung it was 29.1%; in the assay with NCI-H322M lung it was 56.8%; in the assay with HOP-62 NSCLC, 8.06% (active); in the assay with NCI-H460 lung, 14.3%; in the assay with NCI-H522 lung, -25.2% (active). For the same molecule, the growth in the assay on A549/ATCC NSCLC was -6.5% (active); with 786-0 renal it was -14% (active); in the assay with COLO 205 colon, -14.1% (active); with DU-145 prostate, -50% (active); with K-562 leukemia it was -14.4% (active); with MALME-3M melanoma, -32.8% (active). Also, the growth in the assay with MDA-MB-231 breast was -21.4% (active); in the assay on SF-268 CNS, 1.27% (active); in the assay on SF-295 CNS it was -62.5% (active); with SF-539 CNS it was -45% (active).
Take `C=CC(=O)Nc1cc(Nc2nccc(-c3cn(C)c4ccccc34)n2)c(OC)cc1N(C)CCN(C)C`: the growth was 8.43% (active) with NCI-H23 lung; -5.77% (active) with NCI-H322M lung; -23.9% (active) in the assay with HOP-62 NSCLC; -54.8% (active) in the assay on NCI-H460 lung; -15.8% (active) in the assay on HOP-92 NSCLC; -68.6% (active) with NCI-H522 lung. Also, the growth in the assay on A549/ATCC NSCLC was -43.5% (active); in the assay on 786-0 renal it was -87.9% (active); in the assay on COLO 205 colon, -81.1% (active); in the assay on DU-145 prostate, 9.23% (active); with K-562 leukemia, -40.1% (active); with MALME-3M melanoma, -82.4% (active). The growth in the assay with MDA-MB-231 breast is -68.4% (active); in the assay with RXF 393 renal, -84.2% (active); in the assay on SF-268 CNS, -15.6% (active); in the assay on SF-295 CNS it was -41.4% (active); with SF-539 CNS it was -90.7% (active); in the assay on UACC-257 melanoma, -79.1% (active).
Regarding `O=C1C=CC2(NN=C(c3ccccc3)N2c2cccc(Cl)c2)C(Cl)=C1` (stereo not given), the growth is 85.9% with NCI-H23 lung; 86.5% with NCI-H226 lung; 82.6% with NCI-H322M lung; 91.8% in the assay on NCI-H460 lung; 84.5% in the assay with HOP-92 NSCLC; 36.6% in the assay with NCI-H522 lung. Moreover, the growth was 80.1% in the assay on A549/ATCC NSCLC; 98% in the assay with 786-0 renal; 103% with COLO 205 colon; 103% in the assay on DU-145 prostate; 28.6% in the assay on K-562 leukemia; 107% in the assay with MALME-3M melanoma. Also, the growth with MDA-MB-231 breast is 61.6%; with RXF 393 renal it was 92.4%; with SF-268 CNS, 74.9%; in the assay with SF-295 CNS it was 76.7%; in the assay on SF-539 CNS it was 96.8%; in the assay with UACC-257 melanoma, 78.4%. Besides, the growth with M14 melanoma is 84.7%.
Turning to `CCN1CCN(c2nc(C)cc(N(CCCNc3ccnc4cc(Cl)ccc34)Cc3ccc4c(c3)OCO4)n2)CC1`, the growth with NCI-H23 lung is 46%; with NCI-H226 lung it was 61%; with NCI-H322M lung, -11.1% (active); in the assay on NCI-H460 lung it was -6.13% (active); in the assay with HOP-92 NSCLC, -33.9% (active); in the assay on NCI-H522 lung it was -43.1% (active). Moreover, the growth is 5.33% (active) in the assay on A549/ATCC NSCLC; -85.8% (active) with 786-0 renal; 25% in the assay with DU-145 prostate; -10.5% (active) in the assay with K-562 leukemia; -81.9% (active) in the assay with MALME-3M melanoma; -32.8% (active) in the assay on MDA-MB-231 breast. The growth is -73.4% (active) in the assay on RXF 393 renal; -6.06% (active) in the assay on SF-268 CNS; -76.1% (active) in the assay with SF-295 CNS; -86.1% (active) with SF-539 CNS; -87.9% (active) in the assay with M14 melanoma.
For the molecule `CC(=Nc1ccccc1)C1=C(O)C(Cc2ccc(O)cc2)NC1=O` (stereo not given), the growth in the assay with NCI-H23 lung was 2.24% (active); in the assay on NCI-H226 lung, 15.5%; with NCI-H322M lung, 39.6%; with NCI-H460 lung, 4.41% (active); in the assay with HOP-92 NSCLC, -10.1% (active); with NCI-H522 lung it was -27.1% (active). The growth is -27.7% (active) with A549/ATCC NSCLC; 9.29% (active) in the assay with 786-0 renal; -71% (active) in the assay with COLO 205 colon; -28.6% (active) with DU-145 prostate; 58.6% in the assay with MALME-3M melanoma; 11.3% in the assay with MDA-MB-231 breast. In addition, the growth in the assay on SF-268 CNS is 11.5%; in the assay on SF-295 CNS, -41.1% (active); with SF-539 CNS, -33.7% (active); with M14 melanoma, 0.122% (active).
In the case of `Cc1ccc2oc(=O)cc(-c3cc(-c4cc5ccccc5oc4=O)nc(N)c3C#N)c2c1`, the growth with NCI-H23 lung was 62.7%; in the assay with NCI-H226 lung it was 93.3%; in the assay with NCI-H322M lung it was 72.8%; with NCI-H460 lung it was 27%; in the assay with HOP-92 NSCLC, 40.1%; in the assay on NCI-H522 lung, 87.6%. Besides, the growth in the assay on A549/ATCC NSCLC was 54.8%; in the assay with 786-0 renal, 15.6%; in the assay on COLO 205 colon, 80.2%; in the assay on DU-145 prostate it was 61.6%; in the assay with K-562 leukemia, 81%; with MALME-3M melanoma it was 51.3%. In addition, the growth is 55.5% with MDA-MB-231 breast, 48.1% in the assay with SF-268 CNS, 63.4% with SF-295 CNS and 59.8% in the assay with SF-539 CNS.
On to `C[C@H]1Oc2cc(cnc2N)-c2c(nn(C)c2C#N)CN(C)C(=O)c2ccc(F)cc21`, for which the growth with NCI-H23 lung was 84%; in the assay with NCI-H226 lung, 92.2%; with NCI-H322M lung, 104%; with NCI-H460 lung it was 96.7%; with HOP-92 NSCLC it was 48.4%; in the assay with NCI-H522 lung, 66.5%. For the same molecule, the growth is 66.1% with A549/ATCC NSCLC; 77.9% with 786-0 renal; 36.3% in the assay with COLO 205 colon; 91.9% in the assay with DU-145 prostate; 79.4% in the assay with K-562 leukemia; 95.6% with MALME-3M melanoma. Moreover, the growth in the assay on MDA-MB-231 breast was 69.7%; in the assay on RXF 393 renal it was 85.5%; in the assay on SF-268 CNS, 73.1%; with SF-295 CNS, 85.9%; with SF-539 CNS it was 96.4%; in the assay with UACC-257 melanoma, 58.5%.
`CCCCn1c(C)nc2cc(Nc3nc(N4CCCCC4)nc4nc[nH]c34)ccc21`: the growth in the assay with NCI-H23 lung was 51.4%; in the assay on NCI-H226 lung it was 44.4%; in the assay with NCI-H322M lung, 81.8%; in the assay with NCI-H460 lung it was 65.5%; in the assay with HOP-92 NSCLC, -9.51% (active); with NCI-H522 lung, 52.6%. The growth with A549/ATCC NSCLC is 48.4%; with 786-0 renal, 49.1%; in the assay on COLO 205 colon, 28.9%; in the assay on DU-145 prostate, 60.2%; in the assay with K-562 leukemia, 28.7%; in the assay with MALME-3M melanoma it was 61.5%. Also, the growth in the assay on MDA-MB-231 breast was 39.2%; in the assay with RXF 393 renal, 22.1%; with SF-268 CNS it was 60.4%; with SF-295 CNS, 47.1%; in the assay on SF-539 CNS, 71.2%; in the assay with UACC-257 melanoma, 62.1%. The growth with M14 melanoma is 32.8%.
